Structures are written as SMILES. The panel holds about 83,000 compounds, 20% with a hit somewhere; the sample as a whole holds those more often.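 Cell lines were cultured in 96-well plates, exposed to a single compound concentration, and assessed for percent growth 48 hours later.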 Unmarked numbers belong to inactive results. Active and inactive are the calls of the source. The calls were made as follows: active = growth percent below 10; inactive = the rest.

Common to all, as to test: NCI-60 one-dose screen, 48 h (100 = growth as untreated, 0 = no growth, -100 = all killed)
The subject of test [1] is SK-MEL-2 melanoma. As to conditions: 10 µM unless noted.
Test [2] deals with EKVX NSCLC. As to conditions: 10 µM unless noted.
Test [3] relates to SN12C renal. To be noted: 10 µM unless noted.
Test [4] deals with UO-31 renal. As to conditions: 10 µM unless noted.
The subject of test [5] is ACHN renal. As to conditions: 10 µM unless noted.
The test system of test [6] is CAKI-1 renal. As to conditions: 10 µM unless noted.
Test [7] relates to CCRF-CEM leukemia. To be noted: 10 µM unless noted.
The test system of test [8] is MOLT-4 leukemia. As to conditions: 10 µM unless noted.
Test [9] relates to SR leukemia. To be noted: 10 µM unless noted.
Test [10] deals with RPMI-8226 leukemia. As to conditions: 10 µM.
The test system of test [11] is OVCAR-8 ovarian. To be noted: 10 µM unless noted.
The subject of test [12] is OVCAR-5 ovarian. To be noted: 10 µM unless noted.
Test [13] concerns OVCAR-4 ovarian. To be noted: 10 µM unless noted.
In test [14] the test system is SK-OV-3 ovarian. As to conditions: 10 µM.
Test [15] relates to IGROV1 ovarian. As to conditions: 10 µM unless noted.
In test [16] the test system is OVCAR-3 ovarian. As to conditions: 10 µM unless noted.
Test [17] concerns NCI/ADR-RES ovarian. To be noted: 10 µM unless noted.
In test [18] the test system is TK-10 renal. As to conditions: 10 µM unless noted.
Test [19] deals with HS 578T breast. To be noted: 10 µM unless noted.
Test [20] concerns A498 renal. As to conditions: 10 µM unless noted.

As to `CCN(CC)CCCNc1ccc(C)c2sc3ccccc3c(=O)c12`, the growth was 94% in [1]; 87.9% in [2]; 40.5% in test [3]; 44.7% in [4]; 20.9% in test [5]; 64.6% in test [6]. Further, the growth was 21.8% in test [7]; 15.3% in [8]; -11.8% (active) in test [9]; 15.4% in test [10]; 43.2% in test [11]; 56.4% in test [12]. The growth is 64.8% in [13]; 56.2% in test [14]; 51.9% in test [15]; 68.5% in test [16]; 58.4% in test [17].
Regarding `O=C(N/N=C(\CS(=O)(=O)c1ccccc1)c1cc2ccccc2oc1=O)c1ccccc1`, the growth in test [1] was 115%; in [2], 101%; in test [3], 101%; in test [4], 94%; in [18], 119%; in test [5], 101%. Also, the growth in [6] is 96.4%; in [8] it was 115%; in test [9], 101%; in [10], 112%; in [11], 100%; in test [12] it was 101%. Further, the growth in [15] was 109%; in test [16], 111%; in test [19], 106%; in test [17] it was 107%.
For the compound `COc1ccc(-c2nn(-c3ccc(NC(=O)c4ccc(Cl)c(Cl)c4)cc3)cc2-c2ccncc2)cc1Cl`, the growth in test [1] is 43.5%; in [2], 56.4%; in test [3], 80.5%; in test [4], 2.82% (active); in test [5], 52.6%; in [6], -13.7% (active). For the same compound, the growth in test [20] was -0.135% (active); in test [7] it was 37.4%; in test [8] it was 13.8%; in [9], 27.4%; in [10], -35.4% (active); in test [11], 63.8%. The growth in test [12] is 60.9%; in test [13], 79.5%; in [14], 65.6%; in test [15] it was 61.9%; in test [16], 56.7%.
In the case of `O=C(C[Si](CC(=O)c1cccc(C(F)(F)F)c1)CC(=O)c1cccc(C(F)(F)F)c1)c1cccc(C(F)(F)F)c1`, the growth in [1] is 94.1%; in test [2], 36.7%; in [3], 69.5%; in test [4], 31.4%; in test [5] it was 79.1%; in [6] it was 41.7%. For the same compound, the growth was 60.4% in test [20]; 14.4% in test [7]; -19.2% (active) in test [8]; 5.27% (active) in test [9]; 4.44% (active) in [10]; 90.9% in test [11]. Moreover, the growth in test [12] was 91.4%; in [13], 88.3%; in test [14], 98.3%; in test [15], 48.3%; in test [16] it was 37.8%; in test [17], 78.4%.
As to `COc1cc(Cn2cc(F)c(=O)[nH]c2=O)cc(OC)c1`, the growth in test [1] is 114% [50 µM]; in test [2], 98.6% [50 µM]; in test [3] it was 98.9% [50 µM]; in test [4], 75.3% [50 µM]; in test [5], 101% [50 µM]; in [6] it was 92.9% [50 µM]. The growth in [20] was 98.2% [50 µM]; in test [7], 103% [50 µM]; in [8], 103% [50 µM]; in test [9], 103% [50 µM]; in test [11], 101% [50 µM]; in [12] it was 101% [50 µM]. For the same compound, the growth in [13] was 108% [50 µM]; in test [15], 106% [50 µM]; in [16], 126% [50 µM]; in test [19], 96.7% [50 µM]; in [17], 112% [50 µM].
`N#C/C(=C\c1ccc[nH]1)c1cc2ccccc2[nH]1`: the growth in test [1] was 65.9%; in [2] it was 37.4%; in [3], 72.3%; in test [4], 55%; in test [5], 69.7%; in test [6] it was 52.4%. The growth is 69.2% in test [20]; 52% in [7]; 62.9% in [8]; 68.3% in [9]; 74.9% in test [11]; 82.4% in [12]. Also, the growth in test [13] was 24.1%; in test [15], 59.2%; in test [16], 81.1%; in test [19], 87.5%; in test [17] it was 76.9%.
In the case of `Cc1ccc(C2SCC(=O)N2NC(=O)c2[nH]c3ccc(F)cc3c2-c2ccccc2)cc1` (configuration not stated), the growth was 97.6% in [1]; 84.4% in test [2]; 95.8% in test [3]; 75.1% in [4]; 108% in test [18]; 77.1% in test [6]. The growth in [7] is 89.1%; in [8], 69.2%; in test [9], 76.1%; in test [10] it was 86.7%; in test [11], 92.1%; in test [12] it was 99.9%. The growth in [13] was 79.7%; in test [14], 107%; in test [15], 88.4%; in [16] it was 92%; in test [19], 95.3%.
On to `Clc1ccc(Nc2ccnc(N3CCN(c4ccnc5cc(Cl)ccc45)CC3)n2)cc1`, for which the growth in [1] was 73.7%; in [3], 51.4%; in [4] it was -8.75% (active); in [18] it was 60.9%; in test [5], 41.9%; in test [6] it was 34.8%. Also, the growth in test [20] is -1.58% (active); in test [7], 38.4%; in test [8] it was 31.9%; in test [9] it was 37.2%; in test [10], 34.5%; in test [11] it was 61.4%. In addition, the growth in [12] is 70.6%; in test [13], 41.9%; in [14] it was 62.5%; in test [15], -4.05% (active); in [16] it was 35.5%; in [19], 49.1%.
Turning to `COc1cc(-c2nc(Nc3nc4ccccc4[nH]3)nc(N)c2C#N)cc(OC)c1OC`, the growth in test [1] is 59.2%; in [2], 74.5%; in test [3], 92.8%; in test [4], 69.9%; in test [18], 80.6%; in [5], 61.7%. The growth in test [6] is 56.9%; in [7] it was 70.1%; in test [10], 69.8%; in test [11] it was 79.6%; in test [13], 72.8%; in test [14], 52.6%. The growth in test [15] is 43%; in [16], 15.1%; in test [17] it was 97.9%.
